# From PubChem BioAssay (NCI)
# The panel holds about 83,000 compounds, 20% with a hit somewhere; the sample as a whole holds those more often.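 Note: values are percent growth. 100 is the growth of untreated cells, values between 100 and 0 indicate rising inhibition; between -100 and 0 indicates cell death.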 A number with no mark means an inactive call. Active and inactive are the calls of the source. The calls were made as follows: active = growth percent below 10; inactive = the rest.
# Legend:
# Experiment in all cases: NCI-60 one-dose screen, 48 h (100 = growth as untreated, 0 = no growth, -100 = all killed)
# Conditions in all cases: 10 µM unless noted
# HCT-15 colon = tested on: HCT-15 colon
# HT29 colon = tested on: HT29 colon
# SNB-75 CNS = tested on: SNB-75 CNS
# SNB-19 CNS = tested on: SNB-19 CNS
# U251 CNS = tested on: U251 CNS
# PC-3 prostate = tested on: PC-3 prostate
# SK-MEL-5 melanoma = tested on: SK-MEL-5 melanoma
# UACC-62 melanoma = tested on: UACC-62 melanoma
# LOX IMVI melanoma = tested on: LOX IMVI melanoma
# SK-MEL-28 melanoma = tested on: SK-MEL-28 melanoma
# SK-MEL-2 melanoma = tested on: SK-MEL-2 melanoma
# EKVX NSCLC = tested on: EKVX NSCLC
# SN12C renal = tested on: SN12C renal
# UO-31 renal = tested on: UO-31 renal
# TK-10 renal = tested on: TK-10 renal
# ACHN renal = tested on: ACHN renal
# CAKI-1 renal = tested on: CAKI-1 renal
# A498 renal = tested on: A498 renal
# CCRF-CEM leukemia = tested on: CCRF-CEM leukemia
# MOLT-4 leukemia = tested on: MOLT-4 leukemia
SMILES,growth (HCT-15 colon),growth (HT29 colon),growth (SNB-75 CNS),growth (SNB-19 CNS),growth (U251 CNS),growth (PC-3 prostate),growth (SK-MEL-5 melanoma),growth (UACC-62 melanoma),growth (LOX IMVI melanoma),growth (SK-MEL-28 melanoma),growth (SK-MEL-2 melanoma),growth (EKVX NSCLC),growth (SN12C renal),growth (UO-31 renal),growth (TK-10 renal),growth (ACHN renal),growth (CAKI-1 renal),growth (A498 renal),growth (CCRF-CEM leukemia),growth (MOLT-4 leukemia)
C1CN(SSN2CCOCC2)CCO1,19.2% [100 µM],-50.6% [100 µM] (active),48.3% [100 µM],67% [100 µM],-28% [100 µM] (active),31.2% [100 µM],25.7% [100 µM],19.8% [100 µM],-41% [100 µM] (active),-43.3% [100 µM] (active),63.1% [100 µM],13.1% [100 µM],-74.7% [100 µM] (active),-37.5% [100 µM] (active),-72.8% [100 µM] (active),-70.1% [100 µM] (active),-48.4% [100 µM] (active),75.8% [100 µM],11.8% [100 µM],50.4% [100 µM]
Nc1ncc(-c2ccc3ncnc(Nc4cccc(Cl)c4)c3c2)cn1,38.8%,40%,49.8%,59.4%,43.6%,36.1%,64.8%,50.6%,44.8%,63.8%,50.1%,1.79% (active),45.9%,26.2%,-14.8% (active),21.5%,25.6%,-9.82% (active),40.5%,21.7%
[O-]/[N+](=C\c1ccc(-n2cc(Cc3ccccc3Cc3cn(-c4ccc(/C=[N+](/[O-])c5ccccc5)cc4)nn3)nn2)cc1)c1ccccc1,98.8%,101%,91.9%,96.7%,107%,103%,105%,94.7%,87.9%,110%,111%,96.8%,101%,93.3%,121%,103%,98.8%,83.3%,103%,89.5%
C#COc1cccc(Nc2c(C#N)cnc3ncc(NC(=O)CCl)cc23)c1,22.8% [6.25 µM],3.12% [6.25 µM] (active),54.2% [6.25 µM],11% [6.25 µM],-42.8% [6.25 µM] (active),19.6% [6.25 µM],47.7% [6.25 µM],37.5% [6.25 µM],-2.95% [6.25 µM] (active),50.8% [6.25 µM],12.4% [6.25 µM],52% [6.25 µM],17.3% [6.25 µM],41.1% [6.25 µM],26.8% [6.25 µM],32.4% [6.25 µM],36.1% [6.25 µM],56.7% [6.25 µM],-25.3% [6.25 µM] (active),-2.02% [6.25 µM] (active)
CC(=O)Oc1ccc(C)cc1C,100%,105%,70.3%,103%,103%,97%,108%,105%,97.1%,107%,99.7%,112%,102%,85.7%,102%,101%,101%,87.4%,102%,106%
COc1ccc(F)cc1/C=C/C(=O)/C=C(/C=C/c1cc(F)ccc1OC)OB(F)F,9.21% (active),18%,83.7%,72.4%,14%,29%,53.6%,14.8%,3.94% (active),48.1%,84.1%,71.3%,8.78% (active),-9.88% (active),32.9%,2.25% (active),28.7%,108%,-14.7% (active),-16.5% (active)
COc1ccc(\C=N/N=C(N)/C(N)=N\N=C/c2ccc(OC)cc2)cc1,104%,102%,86.8%,112%,107%,101%,105%,104%,99.1%,125%,95.5%,95.6%,111%,89.1%,101%,100%,89.8%,96.3%,-48.3% (active),109%
NNc1nc(-c2cccnc2)nc2c1sc(=S)n2-c1ccccc1,96.3%,90.3%,87.4%,113%,90.6%,72.6%,98.4%,108%,86.7%,119%,68%,95.1%,102%,79.3%,83.6%,106%,97.9%,124%,90.5%,86%
O=C1/C(=C/c2ccccc2O)CC/C1=C\c1ccccc1O,35.1%,99.6%,77.2%,31.3%,69.1%,8.94% (active),77.9%,36.6%,45.9%,96.8%,105%,56.9%,27.7%,46.4%,160%,70.2%,92.4%,108%,1.74% (active),6.67% (active)
CCN(CC)CCCCCNc1cc(OC(=O)c2ccc(Cl)cc2)cc2cccnc12,97.7%,87.6%,89.5%,103%,105%,88.8%,105%,98%,106%,116%,103%,104%,96.8%,94.7%,106%,106%,106%,95.6%,108%,72.6%
Cc1ccc(/C=C2\COc3ccc(O)cc3C2=O)cc1,70.8%,57.7%,84.6%,87.5%,69.9%,86%,97.7%,86.1%,57%,103%,117%,97.8%,79.9%,58.9%,102%,94%,80.8%,109%,2.21% (active),40.6%
CCCCNCCCCCNc1cc(OC)cc2cccnc12,88.2%,96%,74.1%,95.5%,91.8%,77.8%,94.3%,83.2%,105%,98.8%,106%,106%,97.6%,63.1%,100%,100%,114%,87.9%,106%,100%
CC(=O)O[C@H]1CC2CCC3C(CC[C@@]4(C)C3C[C@H]([N+]3(C)CCCCC3)[C@@H]4OC(C)=O)[C@@]2(C)C[C@@H]1N1CCCCC1 (stereo not given in full),118%,105%,99.6%,100%,90.8%,92.8%,112%,92.6%,95.2%,108%,111%,97.7%,93%,83.3%,108%,104%,88.1%,111%,103%,98.9%
CCOC(=O)[C@@H]1CSC(CC)=C(C(=O)O)N1,104%,111%,115%,100%,94.6%,-9.62% (active),103%,94.4%,104%,101%,111%,105%,98.4%,85.1%,110%,97.6%,97.1%,108%,-12.6% (active),-5.82% (active)
Cc1[nH]c(=O)[nH]c(=O)c1Br,106%,131%,91.6%,98%,98.2%,97.9%,112%,97.3%,104%,114%,148%,106%,98%,105%,114%,104%,92.9%,103%,107%,94%
